Experimental data published in article PMC5540273 (PLoS ONE, 2017).

How the values were obtained:
Settings in all cases: concentration: 1 μM,replicates: in singlicate; n = 1
[1] = tested on: MAPKAPK5
[2] = tested on: MARK1
[3] = tested on: MARK2
[4] = tested on: MARK3
[5] = tested on: MARK4
[6] = tested on: MAST1
[7] = tested on: T1, MEK1
T1 construct: gene MAP2K1

[8] = tested on: T2, MEK2
T2 construct: gene MAP2K2

[9] = tested on: T3, MEK3
T3 construct: gene MAP2K3

[10] = tested on: T4, MEK4
T4 construct: gene MAP2K4
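Also: KINOMEscan kinase panel screen.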

## Cc1n[nH]c2ccc(-c3cc(OC[C@@H](N)Cc4ccccc4)cnc3-c3ccoc3)cc12.O=C(O)C(F)(F)F.O=C(O)C(F)(F)F [GSK507358]
[1]
  %Inh: 0%
[2]
  %Inh: 0%
[3]
  %Inh: 0%
[4]
  %Inh: 0%
[5]
  %Inh: 0%
[6]
  %Inh: 0%
[7]
  %Inh: 37%
[8]
  %Inh: 36%
[9]
  %Inh: 82%
[10]
  %Inh: 35%

## Cc1ccc2c(-c3ccncc3)c(-c3ccc(F)cc3)nn2c1.Cl [GW461484]
[1]
  %Inh: 0%
[2]
  %Inh: 0%
[3]
  %Inh: 0%
[4]
  %Inh: 0%
[5]
  %Inh: 0%
[6]
  %Inh: 6%
[7]
  %Inh: 0%
[8]
  %Inh: 0%
[9]
  %Inh: 0%
[10]
  %Inh: 0%

## Cl.Cl.NC[C@H](CC1CCCCC1)NC(=O)c1cc(Br)c(-c2ccnc3[nH]ccc23)s1 [GSK1581427]
[1]
  %Inh: 0%
[2]
  %Inh: 0%
[3]
  %Inh: 25%
[4]
  %Inh: 74%
[5]
  %Inh: 0%
[6]
  %Inh: 0%
[7]
  %Inh: 0%
[8]
  %Inh: 0%
[9]
  %Inh: 89%
[10]
  %Inh: 41%

## CN(C)CC(O)COc1ccc(Nc2nccc(-c3cnn4nc(N5CCOCC5)ccc34)n2)cc1 (stereo not drawn) [GW767488]
[1]
  %Inh: 23%
[2]
  %Inh: 24%
[3]
  %Inh: 20%
[4]
  %Inh: 19%
[5]
  %Inh: 23%
[6]
  %Inh: 0%
[7]
  %Inh: 24%
[8]
  %Inh: 34%
[9]
  %Inh: 82%
[10]
  %Inh: 60%

## CC(C)Nc1cc(-c2ccc3c(N)n[nH]c3c2)nc(N)n1 [GSK2221681]
[1]
  %Inh: 0%
[2]
  %Inh: 0%
[3]
  %Inh: 0%
[4]
  %Inh: 0%
[5]
  %Inh: 0%
[6]
  %Inh: 0%
[7]
  %Inh: 0%
[8]
  %Inh: 0%
[9]
  %Inh: 0%
[10]
  %Inh: 17%

## NC(=O)c1cc(-c2ccccc2)cc2c(C3CCNCC3)c[nH]c12 [GSK301362]
[1]
  %Inh: 0%
[2]
  %Inh: 0%
[3]
  %Inh: 0%
[4]
  %Inh: 0%
[5]
  %Inh: 5%
[6]
  %Inh: 0%
[7]
  %Inh: 0%
[8]
  %Inh: 0%
[9]
  %Inh: 35%
[10]
  %Inh: 34%

## Cc1cc2cn[nH]c2cc1-c1cccc2c(N)c(C(N)=O)nnc12
[1]
  %Inh: 16%
[2]
  %Inh: 0%
[3]
  %Inh: 5%
[4]
  %Inh: 0%
[5]
  %Inh: 0%
[6]
  %Inh: 36%
[7]
  %Inh: 28%
[8]
  %Inh: 45%
[9]
  %Inh: 58%
[10]
  %Inh: 68%

## C[C@H]1Oc2cc(cnc2N)-c2c(nn(C)c2C#N)CN(C)C(=O)c2ccc(F)cc21
[1]
  %Inh: 0%
[2]
  %Inh: 15%
[3]
  %Inh: 9%
[4]
  %Inh: 0%
[5]
  %Inh: 6%
[6]
  %Inh: 6%
[7]
  %Inh: 0%
[8]
  %Inh: 30%
[9]
  %Inh: 83%
[10]
  %Inh: 65%

## CC(C)N1C(=O)Cc2cc(Nc3ncc(C(F)(F)F)c(NCc4cccc(S(C)(=O)=O)c4)n3)ccc21
[1]
  %Inh: 25%
[2]
  %Inh: 27%
[3]
  %Inh: 38%
[4]
  %Inh: 42%
[5]
  %Inh: 25%
[6]
  %Inh: 48%
[7]
  %Inh: 27%
[8]
  %Inh: 47%
[9]
  %Inh: 51%
[10]
  %Inh: 37%

## Cl.Oc1cc(-c2nc(-c3ccccc3)[nH]c2-c2ccncc2)ccc1Cl [SB-386023]
[1]
  %Inh: 0%
[2]
  %Inh: 0%
[3]
  %Inh: 2%
[4]
  %Inh: 0%
[5]
  %Inh: 9%
[6]
  %Inh: 21%
[7]
  %Inh: 0%
[8]
  %Inh: 2%
[9]
  %Inh: 7%
[10]
  %Inh: 23%

## CCN(CC)CCCCNc1ncc2cc(-c3c(Cl)cccc3Cl)c(NC(=O)NC(C)(C)C)nc2n1
[1]
  %Inh: 8%
[2]
  %Inh: 0%
[3]
  %Inh: 23%
[4]
  %Inh: 1%
[5]
  %Inh: 2%
[6]
  %Inh: 13%
[7]
  %Inh: 23%
[9]
  %Inh: 34%
[10]
  %Inh: 0%

## Cc1occc1-c1nc(N)c(OC[C@@H](N)Cc2c[nH]c3ccccc23)cc1-c1cc2c(C)n[nH]c2cn1 [GSK1660450]
[1]
  %Inh: 0%
[2]
  %Inh: 70%
[3]
  %Inh: 71%
[4]
  %Inh: 71%
[5]
  %Inh: 57%
[6]
  %Inh: 19%
[7]
  %Inh: 0%
[8]
  %Inh: 0%
[9]
  %Inh: 39%
[10]
  %Inh: 0%

## Nc1nc(Nc2ccccc2)cc(-c2ccc3c(N)n[nH]c3c2)n1 [GSK2225749]
[1]
  %Inh: 0%
[2]
  %Inh: 8%
[3]
  %Inh: 0%
[4]
  %Inh: 0%
[5]
  %Inh: 8%
[6]
  %Inh: 18%
[7]
  %Inh: 0%
[8]
  %Inh: 9%
[9]
  %Inh: 5%
[10]
  %Inh: 23%

## COc1ccc(C[C@@H](CN)NC(=O)c2cc(Br)c(-c3ccnc4[nH]ccc34)s2)cc1.Cl.Cl [GSK1389063]
[1]
  %Inh: 0%
[2]
  %Inh: 0%
[3]
  %Inh: 54%
[4]
  %Inh: 63%
[5]
  %Inh: 1%
[6]
  %Inh: 0%
[7]
  %Inh: 1%
[8]
  %Inh: 22%
[9]
  %Inh: 95.2%
[10]
  %Inh: 69%

## Cc1cc(C(=O)Nc2ccc(Oc3ccc4nc(NC(=O)C5CC5)cn4n3)cc2)nn1-c1ccccc1
[1]
  %Inh: 0%
[2]
  %Inh: 9%
[3]
  %Inh: 3%
[4]
  %Inh: 7%
[5]
  %Inh: 44%
[6]
  %Inh: 16%
[7]
  %Inh: 0%
[8]
  %Inh: 17%
[9]
  %Inh: 0%
[10]
  %Inh: 0%

## C[C@@H]1CCN(C(=O)CC#N)C[C@@H]1N(C)c1ncnc2[nH]ccc12
[1]
  %Inh: 0%
[2]
  %Inh: 0%
[5]
  %Inh: 0%
[6]
  %Inh: 0%
[7]
  %Inh: 0%
[8]
  %Inh: 0%
[9]
  %Inh: 0%
[10]
  %Inh: 0%

## Cl.Cl.NC[C@H](Cc1ccc(C(F)(F)F)cc1)NC(=O)c1cc(Br)c(-c2ccnc3[nH]ccc23)s1 [GSK1487252]
[1]
  %Inh: 0%
[2]
  %Inh: 0%
[3]
  %Inh: 0%
[4]
  %Inh: 47%
[5]
  %Inh: 0%
[6]
  %Inh: 0%
[7]
  %Inh: 0%
[8]
  %Inh: 0%
[9]
  %Inh: 77%
[10]
  %Inh: 23%

## Cl.Cl.Nc1nc(-c2ccc3c(N)n[nH]c3c2)cc(N2CCCC(NC(=O)c3ccccc3)C2)n1 (stereo not drawn) [GSK2286775]
[1]
  %Inh: 0%
[2]
  %Inh: 5%
[3]
  %Inh: 0%
[4]
  %Inh: 0%
[5]
  %Inh: 0%
[6]
  %Inh: 0%
[7]
  %Inh: 0%
[8]
  %Inh: 0%
[9]
  %Inh: 6%
[10]
  %Inh: 14%

## Cc1ccc(-n2nc(C(C)(C)C)cc2NC(=O)Nc2ccc(OCCN3CCOCC3)c3ccccc23)cc1 [GW839464]
[1]
  %Inh: 0%
[2]
  %Inh: 18%
[3]
  %Inh: 21%
[4]
  %Inh: 2%
[5]
  %Inh: 7%
[6]
  %Inh: 0%
[7]
  %Inh: 0%
[8]
  %Inh: 0%
[9]
  %Inh: 0%
[10]
  %Inh: 0%

## C[C@@H](Oc1cc(-c2cnn(C3CCNCC3)c2)cnc1N)c1c(Cl)ccc(F)c1Cl
[1]
  %Inh: 8%
[2]
  %Inh: 25%
[3]
  %Inh: 0%
[4]
  %Inh: 25%
[5]
  %Inh: 26%
[6]
  %Inh: 0%
[7]
  %Inh: 12%
[8]
  %Inh: 20%
[9]
  %Inh: 18%
[10]
  %Inh: 43%

## O=C(NCCCN1CCOC1=O)c1cnc(NCc2cc(Cl)ccc2Cl)nc1NC1CCCC1
[1]
  %Inh: 0%
[2]
  %Inh: 13%
[3]
  %Inh: 0%
[4]
  %Inh: 30%
[5]
  %Inh: 5%
[6]
  %Inh: 19%
[7]
  %Inh: 0%
[8]
  %Inh: 30%
[9]
  %Inh: 10%
[10]
  %Inh: 0%

## CNC(=O)c1ccccc1Sc1ccc2c(/C=C/c3ccccn3)n[nH]c2c1
[1]
  %Inh: 0%
[2]
  %Inh: 0%
[3]
  %Inh: 35%
[4]
  %Inh: 1%
[5]
  %Inh: 6%
[6]
  %Inh: 0%
[7]
  %Inh: 0%
[8]
  %Inh: 0%
[9]
  %Inh: 0%
[10]
  %Inh: 0%

## CN(C)CCOc1ccc(-c2cc(-c3c[nH]nc3-c3ccccn3)ccn2)cc1 [GW835314]
[1]
  %Inh: 0%
[2]
  %Inh: 13%
[3]
  %Inh: 18%
[4]
  %Inh: 5%
[5]
  %Inh: 38%
[6]
  %Inh: 5%
[7]
  %Inh: 0%
[8]
  %Inh: 18%
[9]
  %Inh: 11%
[10]
  %Inh: 29%

## CCN(CC)CCOc1ccc(Nc2ncc3cc(-c4c(Cl)cccc4Cl)c(=O)n(C)c3n2)cc1 [SB-601273]
[1]
  %Inh: 0%
[2]
  %Inh: 20%
[3]
  %Inh: 87%
[4]
  %Inh: 84%
[5]
  %Inh: 6%
[6]
  %Inh: 48%
[7]
  %Inh: 98.1%
[8]
  %Inh: 98.7%
[9]
  %Inh: 38%
[10]
  %Inh: 47%

## CCn1c(-c2nonc2N)nc2c(C#CC(C)(C)O)nc(OCCN)cc21.Cl.Cl [GSK902056]
[1]
  %Inh: 0%
[2]
  %Inh: 0%
[3]
  %Inh: 0%
[4]
  %Inh: 0%
[5]
  %Inh: 0%
[6]
  %Inh: 28%
[7]
  %Inh: 0%
[8]
  %Inh: 0%
[9]
  %Inh: 37%
[10]
  %Inh: 26%

## C=CC(=O)Nc1cc2c(Nc3ccc(F)c(Cl)c3)ncnc2cc1OCCCN1CCOCC1 [GW781483]
[1]
  %Inh: 14%
[2]
  %Inh: 0%
[3]
  %Inh: 9%
[4]
  %Inh: 10%
[5]
  %Inh: 0%
[6]
  %Inh: 36%
[7]
  %Inh: 38%
[8]
  %Inh: 63%
[9]
  %Inh: 7%
[10]
  %Inh: 0%

## O=C(NCCNc1ccnc(NCc2ccc(F)cc2)n1)c1cc2ccccc2s1 [GSK1379944]
[1]
  %Inh: 0%
[2]
  %Inh: 0%
[3]
  %Inh: 0%
[4]
  %Inh: 0%
[5]
  %Inh: 0%
[6]
  %Inh: 0%
[7]
  %Inh: 0%
[8]
  %Inh: 0%
[9]
  %Inh: 0%
[10]
  %Inh: 1%
